# Source: PubChem (several laboratories)
# A selection: hits, their analogues and other compounds. The true share with any hit is near 5%.
# AI-2 QS mod: Vibrio harveyi AI-2 quorum sensing modulation; Vibrio harveyi JMH597 AI-2 luminescence/OD600 ratio, 9 h; active compounds read low; strain lacks LuxN and CqsS sensors; 0 = neutral-control median; activity change, % at 7.5 µM; 300,000 tested, 0.4% active; AID 2094; in the data active = activity change below about -75%, passing the limit was not always enough;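 note: luminescence divided by OD600 gain over 9 h not by final OD600 alone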
# ALR H2O2 inh: inhibitors of human sulfhydryl oxidase ALR; purified ALR, DTT oxidation, H2O2 HRP-luminol luminescence; P55789; inhibition, % (concentration not given with the values); 290,000 tested, 3.8% active;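 active = mean replicate inhibition above about 79%, with every replicate also reaching it, limit read from the data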
# CHT inh: inhibits the human high affinity choline transporter; Q9GZV3; CHT-expressing cells, membrane potential dye, choline response; active compounds read low; B-score at 10 µM; 310,000 tested, 0.86% active; AID 488975;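 active = B-score over 3 SD under the library average, and starting fluorescence ratio not unusually high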;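 note: choline stimulus applied at its EC90 after an EC20 pre-addition; B-score computed on integrated fluorescence ratio after choline addition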
# Target sequence (Q9GZV3 whole entry, looked up): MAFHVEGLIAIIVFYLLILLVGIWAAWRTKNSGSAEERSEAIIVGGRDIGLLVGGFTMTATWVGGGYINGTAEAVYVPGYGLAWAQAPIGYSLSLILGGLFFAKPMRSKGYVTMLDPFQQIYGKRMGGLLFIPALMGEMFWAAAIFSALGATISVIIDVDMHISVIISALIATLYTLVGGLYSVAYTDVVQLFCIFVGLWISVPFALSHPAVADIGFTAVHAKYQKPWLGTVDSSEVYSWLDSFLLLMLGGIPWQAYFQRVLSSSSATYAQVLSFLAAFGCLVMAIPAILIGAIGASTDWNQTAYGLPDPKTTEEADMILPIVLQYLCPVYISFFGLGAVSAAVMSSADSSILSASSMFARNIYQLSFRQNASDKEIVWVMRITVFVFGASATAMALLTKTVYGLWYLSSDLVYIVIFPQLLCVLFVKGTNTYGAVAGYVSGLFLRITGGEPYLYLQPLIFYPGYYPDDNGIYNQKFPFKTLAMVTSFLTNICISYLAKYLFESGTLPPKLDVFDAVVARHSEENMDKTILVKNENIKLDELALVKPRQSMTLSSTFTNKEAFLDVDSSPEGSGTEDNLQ
# CHT PAM: human CHT allosteric activation. Q9GZV3. CHT-expressing cells, membrane potential dye, choline EC20; active compounds read high; LV-AA mutant CHT in HEK293 cells. B-score at 10 µM. 310,000 tested, 0.49% active;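 active = initial fluorescence not abnormally high and integrated response B-score, plate-corrected, over 3 SD above library mean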
# PREPL inh: inhibitors of human prolyl oligopeptidase-like enzyme PREPL | recombinant PREPL, fluorescence polarization activity-based probe | inhibition, % at 5.96 µM | 320,000 tested, 0.68% active
# JMH597 growth: retest: blocks Vibrio harveyi JMH597 growth; growth inhibition, % at 7.5 µM; shares compounds with AI-2 QS mod; OD600 absorbance, 9 h; lacks LuxN and CqsS sensors; AID 2726; 750 tested, 1% active;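 active = every replicate shows growth inhibition above 50%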
# BB721 const-QS lum: retest counter-screen: BB721 constitutive quorum sensing luminescence decrease | shares compounds with AI-2 QS mod | Vibrio harveyi BB721 luminescence, 9 h | inhibition, % at 7.5 µM | 750 tested, 95% active | AID 2727;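 active = inhibition above about 80% in every replicate, not just on average, limit read from the data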
# BB721 growth rt: retest: blocks Vibrio harveyi BB721 growth; shares compounds with AI-2 QS mod; OD600 absorbance, 9 h; growth inhibition, % at 7.5 µM; 750 tested, 3% active; AID 2728;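 active = every replicate shows growth inhibition above 50%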
# AI-2 QS JMH597: Vibrio harveyi AI-2 signaling luminescence modulation – JMH597 strain, confirmation. inhibition, % at 7.5 µM. 750 tested, 97% active. Vibrio harveyi JMH597 AI-2 quorum sensing luminescence, 9 h; luxN and CqsS knockout, AI-2 only. AID 2736. shares compounds with AI-2 QS mod;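 active = every replicate shows more than 75% inhibition of signal versus neutral control wells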
# PREPL confirm: human PREPL inhibition, confirmation | shares compounds with PREPL inh | recombinant PREPL, fluorescence polarization activity probe | inhibition, % at 5.96 µM | 2,000 tested, 67% active | AID 2803
# CHT inh conf: human CHT inhibition, confirmatory screen; shares compounds with CHT inh; CHT-expressing cells, choline membrane potential dye; LV-to-AA substituted CHT, HEK293 cells; CHT activity remaining % of control (active compounds read low), % at 10 µM; 2,400 tested, 70% active; AID 493221;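 active = choline transporter activity left, mean of duplicates at 10 µM, below buffer-only control mean minus 3 SD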;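 note: depolarization triggered by choline at its EC90 following an EC20 pre-addition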
# HEK293 CHT ctr: CHT inhibitor counter-screen hit in parental HEK293 cells; membrane potential ratio readout (active if shifted either direction beyond buffer ±3SD; no single direction) at 10 µM; shares compounds with CHT inh; membrane potential dye, choline response; active = decrease or increase beyond buffer ±3SD; 2,400 tested, 4% active; AID 493222;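 note: parental cells lack the transporter so any hit is non-specific; ratio is peak minus trough fluorescence over baseline after EC90 choline challenge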
# A number is an active result; n = inactive; x = not tested or not shown. Cut-off read from the data, not from the text of the source, unless noted: active = inhibition above about 43%; inactive = the rest.
SMILES,AI-2 QS mod,ALR H2O2 inh,CHT inh,CHT PAM,PREPL inh,PREPL confirm,others
CC(NC(=O)c1cccc(OC2CCN(C3CCN(C)CC3)CC2)c1)c1ccccc1 (centres undefined),n,n,n,n,n,x,
Nc1ccc(N(c2ccccc2)c2ccc(N)cc2)cc1,n,x,n,n,48,n,
CCn1c(SCC(=O)Nc2ccc3c(c2)OCCO3)nnc1-c1cccs1,n,n,n,n,n,x,
O=C(Cc1cccs1)Nc1ccc(F)c(S(=O)(=O)N2CCOCC2)c1,x,x,x,x,n,x,
CCOC(=O)CC1CCCCN1C(=O)c1cc(COc2cccc3cnccc23)on1 (centres undefined),-86.5,n,-5.39,n,n,x,JMH597 growth=n;BB721 const-QS lum=87.6;BB721 growth rt=n;AI-2 QS JMH597=93.3;CHT inh conf=69.5%;HEK293 CHT ctr=n
CCCSc1nsc(NC(=O)c2cccnc2OCC)n1,-95,n,n,n,n,x,JMH597 growth=n;BB721 const-QS lum=100;BB721 growth rt=n;AI-2 QS JMH597=100
CN(C)c1ccc(NC(=O)c2cc3c(=O)n4ccccc4nc3n2C)cc1,n,82,n,n,43,n,
CCN1C(=O)CC(N2CCN(c3ccc(C(=O)c4ccncc4)cc3)CC2)C1=O (centres undefined),n,n,n,n,n,x,
COc1cccc(C2=CC(c3ccc(N(C)C)cc3)n3nnnc3N2)c1 (centres undefined),n,n,n,n,70,54,
